Source: PubChem BioAssay (NCATS)
“And” between values parts separate entries of the source, which are not always exact repeats. Identical values can stand only once. Inconclusive results are not listed. Where a call stands in place of a potency, no number is given. A structure can be active in one record and inactive in another. The source made the active and inactive calls. The call rests on the fitted dose curve; in most records, active means well fitted curve in the direction sought with a large enough effect; inconclusive means small, poorly fitted or top-dose-only effect, or another doubt; inactive means no such curve, though single readings can be large; an effect the other way counts as inactive or inconclusive. Non-standard residues stand in square brackets, D forms with d. Residues, ends and D or L forms follow the SMILES beside them. *: point of attachment. Sta = CC(C)C[C@H](N)[C@@H](O)CC(=O)O; Isovaleryl = CC(C)CC(=O)*

How the values were obtained:
[1] = molecular target: Phospholipid hydroperoxide glutathione peroxidase GPX4 (Homo sapiens) (UniProt P36969); experiment: Primary qHTS Assay for Inhibitors of Recombinant Selenoprotein Glutathione Peroxidase 4 (GPX4) (AID 1845192); further: nearly all actives have a fitted effect of over 65% in size; further: potency means the concentration at half of the fitted maximal effect
In short: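 NADPH consumption followed by fluorescence at 340/450 nm, t=0 and after 15 min at room temperature. Reaction started with cumene hydroperoxide (0.5 mM final) after 30 min compound–GPX4 preincubation; final 200 nM GPX4, 100 nM GR, 1 mM GSH, 0.5 mM NADPH.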

[2] = Quantitative High-Throughput drug screen in 47 multiple myeloma cell lines against the NCATS MIPE library collection: FR4_PLB cell viability assay (AID 1918924; further: nearly all actives have a fitted effect of over 35% in size; further: potency means the concentration at half of the fitted maximal effect)
In short: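 Myeloma cells (500 per well) were exposed to MIPE 4.0 compounds by pin transfer and incubated 48 hours at 37C, 5% CO2. Viability was read as ATP by CellTiter-Glo luminescence, normalised to DMSO (100%) and media-only (0%) wells.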

[3] = Quantitative High-Throughput drug screen in 47 multiple myeloma cell lines against the NCATS MIPE library collection: EJM_DSMZ cell viability assay (AID 1918926; further: nearly all actives have a fitted effect of over 30% in size; further: potency means the concentration at half of the fitted maximal effect)
In short: (§1)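 Myeloma cell lines, 500 cells per well, exposed to MIPE 4.0 library compounds for 48 h at 37C, 5% CO2. Viability from ATP by CellTiter-Glo luminescence; normalised to DMSO (100%) and media-only (0%) wells.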

[4] = Quantitative High-Throughput drug screen in 47 multiple myeloma cell lines against the NCATS MIPE library collection: ARP1_JJKsccF8 cell viability assay (AID 1918928; further: nearly all actives have a fitted effect of over 40% in size; further: potency means the concentration at half of the fitted maximal effect)
In short: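 Cell viability inhibition in this qHTS is measured via ATP content (CellTiter-Glo) after 48 h drug exposure at 37 °C. Wells hold 500 cells; DMSO-treated wells define 100% and medium-only wells 0%.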

[5] = Quantitative High-Throughput drug screen in 47 multiple myeloma cell lines against the NCATS MIPE library collection: Delta47_JCRB cell viability assay (AID 1918925; further: nearly all actives have a fitted effect of over 45% in size; further: potency means the concentration at half of the fitted maximal effect)
In short: as §1

[6] = Quantitative High-Throughput drug screen in 47 multiple myeloma cell lines against the NCATS MIPE library collection: AMO1_DSMZ cell viability assay (AID 1918927; further: nearly all actives have a fitted effect of over 30% in size; further: potency means the concentration at half of the fitted maximal effect)
In short: as §1

[7] = molecular target: Luciferin 4-monooxygenase (Photinus pyralis) (UniProt P08659); experiment: Primary firefly luciferase (FLuc) qHTS assay for identification of artifact compounds. (AID 1845220); further: series mostly up to about 54 µM; nearly all actives have a fitted effect of over 60% in size
In short: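 FLuc 10 nM; luciferin 10 uM; ATP 10 uM; Tris-acetate pH 7.6, Mg-acetate 10 mM; 15 min RT preincubation; 5 min reaction; luminescence.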

[8] = Primary fluorescence-based thiol-reactive (MSTI) qHTS assay for identification of artifact compounds. (AID 1845221);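 further: series mostly up to about 54 µM; thiol-reactive compounds lower the probe fluorescence signal; nearly all actives have a fitted effect of over 65% in size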
In short: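 A multi-concentration qHTS design tested compounds against 4 uM MSTI, pH 7.4 phosphate-buffered saline. Plates were protected from light for 1 h at room temperature before imaging fluorescence.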

[9] = test system: Nanoluciferase (engineered Oplophorus gracilirostris luciferase); experiment: Primary Nanoluciferase (NLuc) qHTS assay for identification of artifact compounds. (AID 1845222);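 further: NLuc secreted into diluted conditioned medium of S16 cells; series mostly up to about 54 µM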
In short: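 NLuc from S16 cell medium (1:55) plus test compounds, 15 min, room temperature. Luminescence after Nano-Glo (1:100) addition, 5 min.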

[10] = Primary redox qHTS assay for identification of artifact compounds. (AID 1845223)
In short: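 Redox-cycling detection via DTT (250 uM final) oxidation coupled to Amplex Red (25 uM)/HRP (250 mU/mL) in HBSS. 15 min preincubation plus 30 min after DTT, room temperature. Ex/Em 525/598 nm; 4-parameter Hill fit against DMSO and 10 uM DA3003.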

Chain of Phospholipid hydroperoxide glutathione peroxidase GPX4 (Homo sapiens) (P36969 whole entry, looked up): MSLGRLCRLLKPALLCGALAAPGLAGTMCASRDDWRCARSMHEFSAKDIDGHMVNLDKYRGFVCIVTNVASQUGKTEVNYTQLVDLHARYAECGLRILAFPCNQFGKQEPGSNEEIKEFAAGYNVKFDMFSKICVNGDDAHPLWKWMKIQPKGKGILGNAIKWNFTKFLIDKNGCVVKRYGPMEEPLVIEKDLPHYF

For `CN1CCC(=C2c3ccccc3CCc3sccc32)CC1`, the Potency [1] was “inactive”, the Potency [2] was “inactive” and the Potency [3] was “inactive”. The Potency [4] was “inactive”.
In the case of `CCCCN(CCCC)CCC(O)c1cc2c(Cl)cc(Cl)cc2c2cc(C(F)(F)F)ccc12` (configuration not stated), the Potency [1] is reported as “inactive”, the Potency [2] is reported as 20.9 µM (active) and the Potency [3] is reported as 0.264 µM (active). The Potency [4] was “inactive”.
In the case of `CN(C)[C@@H](CCOc1cccc2ccccc12)c1ccccc1`, the Potency [1] is reported as “inactive”, the Potency [2] is reported as 18.7 µM (active) and the Potency [4] is reported as 26.4 µM (active).
In the case of `CC(S)C(=O)NCC(=O)O` (configuration not stated), the Potency [1] is reported as “inactive”, the Potency [2] is reported as “inactive” and the Potency [3] is reported as “inactive”. For the same compound, the Potency [4] was “inactive”.
In the case of `COC1=C(OC)C(=O)C(CCCCCCCCCCO)=C(C)C1=O`, the Potency [1] is reported as “inactive”, the Potency [5] is reported as 18.7 µM (active) and the Potency [3] is reported as “inactive”. For the same compound, the Potency [6] was 10.5 µM (active) and the Potency [4] was 23.5 µM (active).
For `CNC[C@H](O)c1ccc(O)c(O)c1`, the Potency [1] was “inactive”, the Potency [2] was 9.59 µM (active) and the Potency [4] was 15.2 µM (active).
With `CN(C)CCc1c[nH]c2ccc(Cn3cncn3)cc12` the Potency [1] was “inactive”, the Potency [2] was “inactive” and the Potency [3] was “inactive”. For the same compound, the Potency [4] was “inactive”.
For `CCCOc1ccc2nc(NC(=O)OC)[nH]c2c1`, the Potency [1] was “inactive”, the Potency [2] was “inactive” and the Potency [6] was 0.001 µM (active).
With `O=c1c(O)c(-c2ccc(O)cc2O)oc2cc(O)cc(O)c12` the Potency [1] was “inactive and 10.1 µM (active)”, the Potency [2] was “inactive” and the Potency [3] was “inactive”. For the same compound, the Potency [4] was “inactive”.
For `CC1(C)CCC(C)(C)c2cc(NC(=O)c3ccc(C(=O)O)cc3)ccc21`, the Potency [1] was 10 µM (active), the Potency [2] was “inactive” and the Potency [4] was “inactive”.
For `O=c1cc(N2CCOCC2)oc2c(-c3ccccc3)cccc12`, the Potency [1] was “inactive”, the Potency [2] was 16.6 µM (active) and the Potency [4] was 18.7 µM (active).
In the case of `Cc1nc2n(c(=O)c1CCN1CCC(c3noc4cc(F)ccc34)CC1)CCCC2`, the Potency [1] is reported as “inactive”, the Potency [2] is reported as “inactive” and the Potency [3] is reported as “inactive”. For the same compound, the Potency [4] was “inactive”.
For `NNc1nncc2ccccc12`, the Potency [1] was “inactive”, the Potency [2] was “inactive” and the Potency [4] was “inactive”.
With `Clc1ccc2c(N3CCN(CCCN4CCN(c5ccnc6cc(Cl)ccc56)CC4)CC3)ccnc2c1` the Potency [1] was “inactive”, the Potency [2] was “inactive” and the Potency [6] was “inactive”.
For `Cc1cc2cc3c(C)cc(=O)oc3c(C)c2o1`, the Potency [1] was “inactive”, the Potency [5] was 20.9 µM (active) and the Potency [3] was 5.9 µM (active).
In the case of `CC(C)c1ccc2c(c1)c(SC(C)(C)C)c(CC(C)(C)C(=O)O)n2Cc1ccc(Cl)cc1`, the Potency [1] is reported as “inactive” and the Potency [5] is reported as 26.4 µM (active).
In the case of `Nc1cc(C(Cl)=C(Cl)Cl)c(S(N)(=O)=O)cc1S(N)(=O)=O`, the Potency [1] is reported as “inactive”, the Potency [2] is reported as “inactive” and the Potency [3] is reported as “inactive”. The Potency [6] was “inactive” and the Potency [4] was “inactive”.
For `COC(=O)N[C@H](C(=O)N[C@@H](Cc1ccccc1)[C@@H](O)CN(Cc1ccc(-c2ccccn2)cc1)NC(=O)[C@@H](NC(=O)OC)C(C)(C)C)C(C)(C)C`, the Potency [1] was “inactive”, the Potency [2] was “inactive” and the Potency [3] was “inactive”. For the same compound, the Potency [4] was 16.6 µM (active).
In the case of `COC(=O)C1=C(C)NC(C)=C(C(=O)OC(C)C)C1c1cccc2nonc12` (configuration not stated), the Potency [1] is reported as “inactive”, the Potency [5] is reported as 2.96 µM (active) and the Potency [3] is reported as “inactive”. For the same compound, the Potency [4] was “inactive”.
For `O=c1c(O)c(-c2cc(O)c(O)c(O)c2)oc2cc(O)cc(O)c12`, the Potency [1] was “inactive”, the Potency [5] was “inactive” and the Potency [3] was “inactive”.
For `CC(C)[N+]1(C)[C@@H]2CC[C@H]1CC(OC(=O)C(CO)c1ccccc1)C2` (some centres not stated), the Potency [1] was “inactive”, the Potency [2] was “inactive” and the Potency [3] was “inactive”. For the same compound, the Potency [4] was “inactive”.
With `CN(C)C(=O)COC(=O)Cc1ccc(OC(=O)c2ccc(N=C(N)N)cc2)cc1` the Potency [1] was “inactive”, the Potency [2] was “inactive” and the Potency [4] was “inactive”.
For `Cc1c(OCC(F)(F)F)ccnc1CS(=O)c1nc2ccccc2[nH]1` (configuration not stated), the Potency [1] was 4.53 µM (active), the Potency [2] was “inactive” and the Potency [3] was “inactive”. The Potency [4] was “inactive”.
In the case of `O=C(NCC1CCCCN1)c1cc(OCC(F)(F)F)ccc1OCC(F)(F)F` (configuration not stated), the Potency [1] is reported as “inactive”, the Potency [5] is reported as 8.33 µM (active) and the Potency [3] is reported as “inactive”. The Potency [6] was 3.32 µM (active).
For `Nc1nc(OCc2ccccc2)c2[nH]cnc2n1`, the Potency [1] was “inactive”, the Potency [2] was “inactive” and the Potency [3] was “inactive”. For the same compound, the Potency [4] was 20.9 µM (active).
In the case of `Oc1ccc(-c2nc(-c3ccc(F)cc3)c(-c3ccncc3)[nH]2)cc1`, the Potency [1] is reported as “inactive”, the Potency [5] is reported as 5.9 µM (active) and the Potency [6] is reported as “inactive”.
With `O=P(O)(O)C(O)(Cn1ccnc1)P(=O)(O)O` the Potency [1] was “inactive”, the Potency [2] was “inactive” and the Potency [3] was “inactive”. The Potency [4] was “inactive”.
With `CC[C@]1(O)C[C@H]2CN(CCc3c([nH]c4ccccc34)[C@@](C(=O)OC)(c3cc4c(cc3OC)N(C=O)[C@H]3[C@@](O)(C(=O)OC)[C@H](OC(C)=O)[C@]5(CC)C=CCN6CC[C@]43[C@@H]65)C2)C1` the Potency [1] was “inactive”, the Potency [2] was “inactive” and the Potency [6] was 0.372 µM (active). For the same compound, the Potency [4] was 0.003 µM (active).
For `Nc1nc(Cl)nc2c1ncn2[C@H]1C[C@H](O)[C@@H](CO)O1`, the Potency [1] was “inactive”, the Potency [2] was 3.72 µM (active) and the Potency [6] was 0.187 µM (active).
For `CN1C(C(=O)Nc2ccccn2)=C(O)c2sccc2S1(=O)=O`, the Potency [1] was “inactive”, the Potency [2] was “inactive” and the Potency [3] was “inactive”. The Potency [4] was “inactive”.
With `NC(=O)Cc1cccc(C(=O)c2ccccc2)c1N` the Potency [1] was “inactive”, the Potency [5] was “inactive” and the Potency [3] was “inactive”. For the same compound, the Potency [6] was “inactive”.
With `CCOc1cc(CC(=O)N[C@@H](CC(C)C)c2ccccc2N2CCCCC2)ccc1C(=O)O` the Potency [1] was “inactive”, the Potency [2] was “inactive” and the Potency [3] was “inactive”. The Potency [4] was “inactive”.
For `O=C(NC(Cc1cc(=O)[nH]c2ccccc12)C(=O)O)c1ccc(Cl)cc1` (configuration not stated), the Potency [1] was “inactive”, the Potency [2] was “inactive” and the Potency [3] was 4.69 µM (active). For the same compound, the Potency [4] was “inactive”.
For `CC(=O)N1CCN(c2ccc(OC[C@H]3CO[C@](Cn4ccnc4)(c4ccc(Cl)cc4Cl)O3)cc2)CC1`, the Potency [1] was “inactive”, the Potency [5] was 18.7 µM (active) and the Potency [3] was 8.33 µM (active). For the same compound, the Potency [6] was 7.43 µM (active).
In the case of `CC(C)CC(=O)N[C@H](C(=O)N[C@H](C(=O)N[C@@H](CC(C)C)[C@@H](O)CC(=O)N[C@@H](C)C(=O)N[C@@H](CC(C)C)[C@@H](O)CC(=O)O)C(C)C)C(C)C` (Isovaleryl-VV[Sta]A[Sta]-OH), the Potency [1] is reported as “inactive”, the Potency [2] is reported as “inactive” and the Potency [3] is reported as “inactive”. The Potency [4] was “inactive”.
In the case of `COCCCOc1ccnc(CS(=O)c2nc3ccccc3[nH]2)c1C` (configuration not stated), the Potency [7] is reported as “inactive”, the Potency [8] is reported as “inactive” and the outcome [9] is reported as “inactive”. For the same compound, the outcome [10] was “inactive”.
